Compounds without any hit were thinned out: in the full panel of roughly 83,000, 20% have a hit.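 The endpoint reported here, percent growth, reads 100 for growth as untreated, 0 for no net growth and -100 for all cells dead.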 A number with no mark means an inactive call. Activity calls are given as the source filed them. Rule for the calls: active = growth percent below 10; inactive = the rest.

The subject of this test is HL-60(TB) leukemia. Kind of test: NCI-60 one-dose screen, 48 h (100 = growth as untreated, 0 = no growth, -100 = all killed). The settings on record: 10 µM unless noted.
Regarding `COc1cc2c(Oc3ccc4[nH]c(C)cc4c3F)ncnc2cc1OCCCN1CCCC1`, the growth was 102%. On to `CON1C(=O)CC[C@]2(C)[C@H]3CC[C@@H]4C([C@@]5(C)CCC(=O)O5)CC[C@@]4(C)[C@]3(C)CC[C@H]2C1(C)C` (stereo partly specified), for which the growth is 100%. In the case of `Cc1cc(C(=O)Nc2cc(Nc3ncccc3-c3ncnc4nc[nH]c34)ccc2F)cc(C(F)(F)F)c1`, the growth is 25.1%. On to `CC1(C)C(=O)/C(=C\c2ccco2)C[C@]2(C)[C@H]3CC[C@@H]4[C@@H](C(=O)/C=C/c5ccco5)CC[C@@]4(C)[C@]3(C)CC[C@@H]12`, for which the growth is 81.6%.

With `COc1ccc(NC(=O)c2sc3nc(C)c(C(=O)c4ccccc4)cc3c2N)cc1`, the growth is 78.8%. With `COc1ccc(C(=O)N/N=C/c2ccc(O)cc2O)cc1Nc1ccnc(C(F)(F)F)c1` the figure was 14.4%. As for `O=C(NCCc1ccccn1)OCc1nc2nc(Cl)nc(N3CCOCC3)c2[nH]1`, the growth is -47.6% (active). On to `COc1cccc(/C=C/C(=O)c2cc3c(N)c(C(=O)Nc4cccc(Cl)c4C)sc3nc2C)c1`, for which the growth is 0.771% (active). Consider `CCCCCN1C(=O)CCC1=O`, for which the growth is 88.1%.

Consider `Cc1ccc(-c2cc3nc(C(Cl)Cl)nc(-c4ccccc4C)n3n2)cc1`, for which the growth was 78.4%. `C=C1c2c(C)nn(-c3ccc(NC(C)=O)cc3)c2N(C)C23CC1C1(C)c4c(C)nn(-c5ccc(NC(C)=O)cc5)c4N(C)C(C)(CC12)C3` (stereo unspecified): the growth was -20.6% (active). With `CCOC(=O)c1c[nH][nH]c1=O` the figure was 110%.

For the compound `O=[N+]([O-])c1cccc(/C=C/c2ccccn2)c1`, the growth was 120%. For the compound `O=C1/C(=N/O)CCc2ccccc21`, the growth was 59.1%.

With `COc1cc(C(=O)n2nc(N3CCOCC3)c3cc(-n4cccc4)ccc32)cc(OC)c1OC`, the growth is 61.6%. Take `CCCCCCCCCCCCCCCCCCSC(=N)N`: the growth is 46%. For the compound `C#Cc1cccc(NC(=O)c2ccc(Cl)cc2Cl)c1`, the growth was 72.5%.

On to `CN(C)CCSC1=Nc2ccc(Cl)cc2C(c2ccccc2Cl)N(C)C1` (stereo unspecified), for which the growth was 35.1%. As for `O=C(N/N=C\c1cccc([N+](=O)[O-])c1)N/N=C/c1cccc([N+](=O)[O-])c1`, the growth was 107%.

For the compound `COC(=O)C1CC(=O)N(C(=O)Nc2ccc(Cl)cc2Cl)C1` (stereo unspecified), the growth was 97.8%.

In the case of `COc1ccc2nccc(/C=C/c3ccnc4ccc(OC)cc34)c2c1`, the growth was 63.5%. `CCCCOc1nc2ccc(OC)cc2cc1-c1cc(-c2ccc(Cl)cc2)nc(-c2ccc(Cl)cc2)c1`: the growth is 103%. On to `Clc1ccc(C(/C=C/c2sc(Cl)nc2Cl)=N/Nc2cc(Cl)cc(Cl)c2)cc1`, for which the growth is 99.4%. With `COc1ccc(C(=O)CC(c2ccccc2)C(C#N)c2ccccc2)cc1` (stereo unspecified) the figure was 87.3%; with `COc1ccc(Cc2cnc(N)nc2N)cc1OC`, 95.2%.

`COc1cc2c(c(OC)c1OC)C(=O)N[C@@H]1[C@@H](O)[C@@H](O)[C@H](O)C[C@@H]21`: the growth was 99.3%.

Source of the values: PubChem BioAssay (NCI).
